Composite z-score, z-score and composite Z-score data for six compounds are collected here from PubChem BioAssay.

Test [1] deals with Human papillomavirus type 1a protein E7 (residues 44-93). Put plainly: HPV1a E7 fragment binders on microarrays, primary screen, biochemical, small-molecule microarray, residues 44-93, 635 nm fluorescence (AID 1108).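 Further: E7 fragment applied at 1 µg/mL in TBST for 1 h at 4 C; score combines spot fluorescence with its signal to noise ratio.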 The note with it: small-molecule microarray binding, fluorescence 635 nm; higher = more signal.
Test [2] in a line: modulators of HCV replicon luciferase signal, primary screen, HCV replication inhibitor project, Huh7 cells, luciferase reporter (AID 1109).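 Further: huh7 hepatoma cells harbouring a luciferase neomycin HCV replicon reporter; luciferase luminescence as measure of HCV replicon replication; test concentration not given here.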 The note with it: 48 h, higher = more signal. In general terms: Replicon systems follow genome replication, usually without infectious particles.
For test [3], the target named is Left-right determination factor 2 (Homo sapiens) (UniProt O00292). Put plainly: LEFTY2 binders on small-molecule microarrays, primary screen, biochemical, small-molecule microarray, 635 nm fluorescence scan (AID 1110). The note with it: LEFTY2 binding, higher = more signal.
Test [4] has as its target Calmodulin-1 (Homo sapiens) (UniProt P0DP23). Nature of the test: CALM1 binders on microarrays, EGTA buffer, profiling panel, biochemical, small-molecule microarray, Cy5-labelled CALM1 (AID 1111).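 Further: labelled calmodulin applied in Tris saline Tween buffer holding calcium plus EGTA and DTT.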 The note with it: Cy5-CALM1 binding fluorescence, higher = more signal.
Test [5] shares this target. Put plainly: calcium-bound CALM1 binders on microarrays, profiling panel, artefact control for SMM control-protein annotation, biochemical, small-molecule microarray, Cy5-labelled CALM1, plus calcium (AID 1112).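 Further: score merges spot fluorescence with signal to noise from triplicate slides.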 The note with it: Cy5-CALM1 binding fluorescence, higher = more signal.
The nature of test [6]: small-molecule microarray binders of probe aWnt5a, primary screen, biochemical, biotinylated probe, 635/667 nm fluorescence (AID 1113).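 Further: score merges 667 nm fluorescence intensity with signal-to-noise per printed feature.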 The note with it: higher = more signal.
A short description of test [7]: small-molecule microarray binders of probe aShh, primary screen, biochemical, biotinylated probe, 635/667 nm fluorescence (AID 1114).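 Further: probe is biotin-labelled aShh protein from a stem cell growth factor screen; measures binding of labelled protein to compounds printed on the slide; score merges feature fluorescence at 667 nm with signal-to-noise.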 The note with it: higher = more signal.
The nature of test [8]: small-molecule microarray binders of probe aNog, primary screen, biochemical, biotinylated probe, 635/667 nm fluorescence (AID 1115).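 Further: probe is biotinylated aNog protein used at 0.15 µg/mL for 1 h at 4 C; z-score combines 667 nm fluorescence of each spot with its signal to noise.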 The note with it: higher = more signal.
Test [9] deals with Torsin-1A-interacting protein 1 (Homo sapiens) (UniProt Q5JTV8). Nature of the test: LAP1 binders from COS7 cell lysate, primary screen, small-molecule microarray, 635/667 nm fluorescence (AID 1116). The note with it: COS7-hLAP1 lysate binding, 635 nm fluorescence, higher = more signal.
In test [10] the target is Alpha-bungarotoxin (Bungarus multicinctus) (UniProt P60615). Put plainly: alpha-bungarotoxin binders on microarray, profiling panel, artefact control for SMM control protein annotation, biochemical, small-molecule microarray, Alexa647 label, 635/667 nm fluorescence (AID 1117). The note with it: alpha-BTX-A647 binding fluorescence, higher = more signal.
For test [11], the target named is Albumin (Bos taurus) (UniProt P02769). Put plainly: bovine serum albumin binders on microarray, profiling panel, artefact control for SMM control protein annotation, biochemical, small-molecule microarray, Alexa647 label, 635/667 nm fluorescence (AID 1118).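 Further: score merges 667 nm emission intensity and signal-to-noise per printed compound spot.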 The note with it: BSA-A647 binding, fluorescence 635 nm, higher = more signal.
The nature of test [12]: small-molecule microarray binders of probe aXIP, primary screen, biochemical, NeuroSMM set, 635/667 nm fluorescence (AID 1119).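 Further: probe is the protein aXip251-270 applied at 1 µg/mL to compound-printed slides; binding of probe to printed compounds measured as 667 nm fluorescence plus signal to noise.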 The note with it: higher = more signal, called active from +8 up or from −8 down.
Test [13] in a line: small-molecule binders of probe aNOTCH3, primary screen, biochemical, small-molecule microarray, 635/667 nm fluorescence (AID 1120).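 Further: probe is a biotin-tagged antibody raised against NOTCH3 rather than NOTCH3 protein; score merges spot fluorescence near 667 nm with spot signal to noise.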 The note with it: higher = more signal.
Test [14] in a line: small-molecule binders of probe aNOTCH2, primary screen, biochemical, small-molecule microarray, 635/667 nm fluorescence (AID 1121).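 Further: score merges feature fluorescence read at 667 nm with its signal to noise.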 The note with it: higher = more signal.
Test [15] deals with Carbonic anhydrase 2 (Homo sapiens) (UniProt P00918). Put plainly: CAII small-molecule binders, profiling panel, biochemical, small-molecule microarray, Alexa647-labelled CAII (AID 1122). The note with it: CAII-A647 binding fluorescence, higher = more signal.
A short description of test [16]: COS7 lysate on small-molecule microarray, probe aHis, 635 nm (AID 1123).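 Further: z-score combines 667nm fluorescence intensity with signal-to-noise per printed compound spot.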 The note with it: COS7 cell lysate, fluorescence, higher = more signal.
A short description of test [17]: compound binding in COS7 lysate, probe aLAP1, primary screen, cell lysate, small-molecule microarray (AID 1124).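 Further: lysate comes from COS7 cells expressing LAP1 and is applied at 0.3 µg/mL; score merges spot fluorescence near 667 nm with signal-to-noise over triplicate slides.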 The note with it: probe aLAP1, fluorescence, higher = more signal.
Test [18] has as its system Sam68 (KHDRBS1). Put plainly: Sam68 small-molecule binders, primary screen, biochemical, small-molecule microarray, 635 nm fluorescence (AID 1125).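 Further: score merges 667 nm channel intensity with signal to noise over triplicate slides.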 The note with it: small-molecule microarray binding, higher = more signal.
Test [19] has as its system Chordin-like protein 2 (CHRDL2). Put plainly: CHRDL2 small-molecule binders, primary screen, biochemical, small-molecule microarray, 635 nm fluorescence (AID 1126).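 Further: printed compound slides probed with Chrdl2 protein at 4 µg/mL for 1 h at 4 C; score merges 667 nm emission intensity with signal to noise over three replicate slides.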 The note with it: small-molecule microarray binding, fluorescence 635 nm; higher = more signal.
Test [20] has as its target Concanavalin-A (Canavalia ensiformis) (UniProt P02866). Nature of the test: ConA small-molecule binders, primary screen, artefact control for SMM control protein annotation, biochemical, small-molecule microarray, Alexa647 label, 635 nm (AID 1127).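 Further: z combines 667 nm emission intensity with signal-to-noise across three replicate slides.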 The note with it: ConA-A647 binding fluorescence, higher = more signal.

Activity calls are given as the source filed them.

Sequence of Albumin (Bos taurus) (P02769 whole entry, looked up): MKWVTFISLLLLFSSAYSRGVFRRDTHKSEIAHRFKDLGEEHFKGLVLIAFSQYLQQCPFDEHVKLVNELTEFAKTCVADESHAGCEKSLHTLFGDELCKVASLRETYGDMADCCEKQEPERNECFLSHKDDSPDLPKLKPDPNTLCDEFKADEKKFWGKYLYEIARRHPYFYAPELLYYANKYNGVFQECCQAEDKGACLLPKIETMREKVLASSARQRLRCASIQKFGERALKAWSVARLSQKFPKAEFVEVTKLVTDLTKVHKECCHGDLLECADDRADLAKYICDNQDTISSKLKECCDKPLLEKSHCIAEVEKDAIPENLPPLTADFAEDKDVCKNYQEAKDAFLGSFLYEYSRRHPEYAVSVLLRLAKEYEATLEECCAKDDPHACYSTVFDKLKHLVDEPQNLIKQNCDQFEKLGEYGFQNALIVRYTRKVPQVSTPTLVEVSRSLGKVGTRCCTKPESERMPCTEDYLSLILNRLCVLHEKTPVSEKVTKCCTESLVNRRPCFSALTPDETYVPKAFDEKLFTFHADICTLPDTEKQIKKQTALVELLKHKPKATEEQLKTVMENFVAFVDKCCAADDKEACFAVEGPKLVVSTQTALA
Sequence of Alpha-bungarotoxin (Bungarus multicinctus) (P60615 whole entry, looked up): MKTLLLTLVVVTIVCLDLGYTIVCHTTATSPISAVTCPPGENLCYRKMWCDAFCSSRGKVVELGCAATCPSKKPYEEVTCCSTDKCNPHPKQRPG
Sequence of Left-right determination factor 2 (Homo sapiens) (O00292 whole entry, looked up): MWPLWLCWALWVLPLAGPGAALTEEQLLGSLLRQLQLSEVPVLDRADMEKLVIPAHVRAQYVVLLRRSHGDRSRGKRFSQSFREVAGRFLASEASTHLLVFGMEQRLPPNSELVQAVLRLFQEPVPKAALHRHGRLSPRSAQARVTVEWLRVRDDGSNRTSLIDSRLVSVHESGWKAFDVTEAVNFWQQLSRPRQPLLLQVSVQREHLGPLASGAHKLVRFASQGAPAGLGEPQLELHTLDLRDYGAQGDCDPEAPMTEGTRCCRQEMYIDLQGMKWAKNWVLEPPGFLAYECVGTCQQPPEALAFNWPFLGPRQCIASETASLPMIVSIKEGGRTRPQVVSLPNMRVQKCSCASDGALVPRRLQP
Sequence of Torsin-1A-interacting protein 1 (Homo sapiens) (Q5JTV8 whole entry, looked up): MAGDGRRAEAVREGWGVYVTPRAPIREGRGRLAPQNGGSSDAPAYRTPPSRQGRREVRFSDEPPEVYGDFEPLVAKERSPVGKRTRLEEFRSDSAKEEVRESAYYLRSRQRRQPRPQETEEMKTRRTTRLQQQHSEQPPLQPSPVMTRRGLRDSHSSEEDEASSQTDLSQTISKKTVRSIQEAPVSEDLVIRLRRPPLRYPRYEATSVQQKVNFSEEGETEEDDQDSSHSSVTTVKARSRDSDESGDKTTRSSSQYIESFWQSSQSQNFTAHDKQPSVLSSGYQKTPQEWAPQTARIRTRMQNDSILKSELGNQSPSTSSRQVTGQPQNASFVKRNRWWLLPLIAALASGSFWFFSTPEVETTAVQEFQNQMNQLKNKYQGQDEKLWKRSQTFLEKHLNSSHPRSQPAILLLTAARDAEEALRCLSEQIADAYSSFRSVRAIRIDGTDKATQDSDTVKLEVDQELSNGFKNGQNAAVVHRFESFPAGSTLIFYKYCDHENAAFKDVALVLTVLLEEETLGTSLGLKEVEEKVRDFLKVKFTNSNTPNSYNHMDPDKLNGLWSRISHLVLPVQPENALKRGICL
Sequence of Concanavalin-A (Canavalia ensiformis) (P02866 whole entry, looked up): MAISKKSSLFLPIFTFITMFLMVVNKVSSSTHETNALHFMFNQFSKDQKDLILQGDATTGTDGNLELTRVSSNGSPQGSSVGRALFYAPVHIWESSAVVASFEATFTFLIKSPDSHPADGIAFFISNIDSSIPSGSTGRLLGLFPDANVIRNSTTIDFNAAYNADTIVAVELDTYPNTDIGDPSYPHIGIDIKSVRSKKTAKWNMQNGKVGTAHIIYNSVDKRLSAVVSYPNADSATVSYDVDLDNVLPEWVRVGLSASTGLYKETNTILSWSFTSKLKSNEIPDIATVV

In the case of `O=C1N(CCS(=O)(=O)c2ccccc2)Cc2ccccc2C[C@@]12COC(c1ccc(OCCCO)cc1)=N2`, the composite z-score in test [1] was 1.08; in test [3], 0.906; in [4], 0.303; in [5], 0.87; in test [6], 0.0561; in [7], -0.0858. The composite z-score was 0.618 in test [8]; 1.56 in [9]; 2.33 in [10]; -0.0401 in test [11]; 0.384 in test [13]; -0.0651 in test [14]. Also, the composite z-score in test [15] stood at 0.585; in [16], 2.55; in test [17], 0.203; in [18], 1.32; in test [19], 0.825; in test [20], 1.17. In [2], the z-score is -2.31. In test [12], the composite Z-score was 0.319 (inactive).

In the case of `C=CCN1C(=O)[C@@]2(O[C@@H](CCn3cc([C@H](O)c4ccccc4)nn3)[C@H]([Si](C)(C)c3ccc(OC)cc3)[C@H]2C)c2cc(NC(=O)c3ccc(OC)cc3)ccc21`, the composite z-score is 0.795 in test [1]; 0.426 in test [3]; 0.607 in test [4]; 0.14 in [5]; -0.0735 in test [6]; 0.0815 in test [7]. Also, the composite z-score was 0.338 in test [8]; 0.385 in [9]; 0.627 in test [10]; -0.105 in test [11]; -0.0932 in test [13]; -0.173 in test [14]. Besides, the composite z-score in test [15] worked out at 0.148; in [16], 0.637; in test [17], 0.0719; in [18] it was 1.03; in [19], 0.271; in [20], 0.713. The compound also yielded a z-score in test [2] of -3.99. Also, the composite Z-score in test [12] was -0.0277 (inactive).

Regarding `CCN(CC)c1ccc(N2CC=CC34O[C@@H]5/C=C\CCCOC(=O)C5[C@H]3C(=O)N(CCCCCO)[C@@H]4C2=O)cc1` (stereo not given in full), the composite z-score in test [1] is -0.592; in test [3] it was -1.57; in test [4], -1.06; in [5] it was -0.996; in [6], -0.203; in test [7], -0.221. For the same compound, the composite z-score is -0.254 in [8]; 0.424 in test [9]; -1.04 in test [10]; 0.567 in test [11]; -0.402 in test [13]; -0.198 in test [14]. For the same compound, the composite z-score was 0.342 in test [15]; -0.343 in [16]; 0.0397 in test [17]; -1.83 in test [18]; -1.2 in test [19]; -0.518 in test [20]. Further, the z-score in test [2] was -0.376. In addition, the composite Z-score in test [12] was 0.226 (inactive).

Take `C[N+](C)(C)CCCC[C@@H]1NC(=O)[C@H]2C[C@@H](C(=O)NCCCCCCN)[C@@H](c3cccc(OCCO)c3)N2C1=O`: the composite z-score in test [1] was determined as 1.4; in test [3], 1.39; in [4], 1.11; in test [5] it was 1.13; in [6], 0.469; in [7] it was 0.705. Besides, the composite z-score in [8] was 2.31; in test [9], 1.21; in test [10] it was 0.995; in test [11], 0.149; in test [13], 0.536; in test [14] it was 0.198. Moreover, the composite z-score in [15] worked out at 0.752; in test [16], 2.07; in test [17], 1.04; in test [18], 1.3; in test [19], 0.886; in [20], 0.936. In addition, the z-score in [2] is 0.347. The composite Z-score in [12] is 0.514 (inactive).

For the compound `COC(=O)[C@@]1(Cc2ccccc2)[C@H]2c3cc(C(=O)N4CCCC4)n(Cc4ccccc4)c3C[C@H]2CN1C(=O)c1ccccc1`, the composite z-score is 1.45 in test [1]; -0.347 in test [3]; 1.42 in [4]; 0.168 in test [5]; 0.0362 in test [6]; 0.356 in [7]. Besides, the composite z-score was found to be 1.48 in test [8]; 0.55 in test [9]; 0.401 in test [10]; 0.76 in test [11]; 0.591 in test [13]; 0.302 in [14]. The composite z-score was 0.637 in test [15]; 2.36 in test [16]; -0.0361 in [17]; 0.5 in test [18]; -0.883 in test [19]; 0.914 in test [20]. In addition, the z-score in test [2] was -2.45. For the same compound, in test [12], the composite Z-score was 0.689 (inactive).

On to `CN1C(=O)C2C=CC(C(O)COCc3ccccc3)N(Nc3ccccc3)C2C1=O` (stereo not given), for which the composite z-score in test [1] is 0.372; in test [3], 0.0615; in test [4] it was -0.0981; in test [5], -0.57; in [6] it was 0.0403; in test [7] it was -0.0793. In addition, the composite z-score in test [8] was 1.03; in test [9], 0.661; in test [10] it was 0.347; in test [11], 0.898; in [13] it was 0.348; in [14] it was -0.127. Moreover, the composite z-score in test [15] was 0.81; in [16], 1.44; in test [17], -0.0468; in [18], 0.616; in [19], -0.142; in test [20], 0.479. The compound further yielded a z-score in [2] of 0.74. For the same compound, the composite Z-score in test [12] is -0.0217 (inactive).
